# Assay results reported in PubChem BioAssay AID1671192 (National Center for Advancing Translational Sciences (NCATS), 2021).
# Records with an inconclusive call do not appear. Activity calls are given as the source filed them. The call rests on the fitted dose curve; in most records, active means well fitted curve in the direction sought with a large enough effect; inconclusive means small, poorly fitted or top-dose-only effect, or another doubt; inactive means no such curve, though single readings can be large or run the other way.
# Target: Polyunsaturated fatty acid lipoxygenase ALOX15 (Homo sapiens) (UniProt P16050)
# Assay: Counterscreen qHTS for inhibitors of human arachidonate 12S-lipoxygenase (ALOX12): ALOX15 Assay
# Settings: purified ALOX15 enzyme activity; series mostly up to 110 µM
# Description: Assay Provider: Theodore R. Holman Ph.D.
# University of California, Santa Cruz, California
# Human lipoxygenase 12hLO is a member of the closely related lipoxygenase family of enzymes which catalyze the site-specific oxidation of arachidonic acid to various hormone precursor molecules and as such is a candidate for drug development in a variety of disease areas, such as cancer and inflammation. Inhibition of 12hLO activity was screened by utilizing arachidonic acid as a substrate. The extent of hydroperoxide product formation was measured by a secondary chromogenic reaction in which xylenol orange (XO, Sigma-Aldrich, cat. number 39,818-7) reacts with the ferric ions produced from the reaction between the hydroperoxide and ferrous ions. The Fe (III)-XO complex is characterized with red-shifted absorbance at 560 nm. A purified preparation of human 12hLO was supplied by Dr. Holman laboratory, University of California, Santa Cruz.
# An assay against arachidonate 15-lipoxygenase (ALOX15) was developed to assess selective inhibition against ALOX12. Desired compounds would show potent inhibition against ALOX12 and minimal to no inhibition against ALOX15.
# SEQUENCE No. (e.g., 1, 2, 3, etc.); PARAMETER (e.g., Cells, Incubation, Reagent, etc.); VALUE; DESCRIPTION
# 1; Enzyme; 3 uL; 40 nM ALOX15 (15hLO-1) enzyme solution dispensed in 1536-well Greiner black, clear bottom plates.
# 2; Compound; 23 nL; compounds and controls were added.
# 3; Incubate; 15 min; room temperature.
# 4; Substrate; 1 uL; 50 uM arachidonic acid (final concentration).
# 5; Incubate; 30 min; room temperature.
# 6; Reagent; 4 uL; Fe-XO solution was added to each well.
# 8; Incubation; 30 min; room temperature
# 9; Detector; absorbance; Read 1 at 405 nm absorbance using ViewLux (PerkinElmer) CCD imager.
# 10; Detector; absorbance; Read 2 at 573 nm absorbance using ViewLux (PerkinElmer) CCD imager.
# NOTES (numbers refer to sequence above)
# 1; 40 nM ALOX15 (final concentration) in buffer solution (25 mM Hepes, 0.01% Triton X-100, pH 7.5) was dispensed in columns 1, 2, 5 - 48. Column 1 is neutral (100% activity). Buffer only was dispensed in columns 3 and 4 as no enzyme negative controls. The plates were covered with metal lids with gas-exchange holes.
# 2; Compounds were pin transferred via a Kalypsys Pin Tool (Wako USA) in column 5 - 48. Control compound was transferred in column 2, titration of nordihydroguaiaretic acid (NDGA, Sigma-Aldrich, N5023) with top concentration of 10 mM in DMSO then 1:2 dilution in duplicate. Dilution factor of 23 nL into 4 uL final assay volume.
# 3; Covered assay plates were incubated for 15 min at room temperature.
# 4; Substrate was added to start the reaction; 50 uM arachidonic acid (Sigma-Aldrich, St. Louis, MO) was dispensed throughout the plate.
# 6; Chromogenic detection reagent solution (divalent iron/xylenol orange, Fe-XO) was added to each well: 200 uM xylenol orange, 300 uM ferrous ammonium sulfate prepared freshly in 50 mM sulfuric acid.
# 9, 10; Two absorbance readouts were obtained at 405 nm and at 573 nm using a ViewLux high-throughput CCD plate imager (PerkinElmer). The 573 to 405 (Read 2 / Read 1) absorbance ratio was used to compute reaction progress.
# Polyunsaturated fatty acid lipoxygenase ALOX15 (Homo sapiens), sequence (P16050 whole entry, looked up): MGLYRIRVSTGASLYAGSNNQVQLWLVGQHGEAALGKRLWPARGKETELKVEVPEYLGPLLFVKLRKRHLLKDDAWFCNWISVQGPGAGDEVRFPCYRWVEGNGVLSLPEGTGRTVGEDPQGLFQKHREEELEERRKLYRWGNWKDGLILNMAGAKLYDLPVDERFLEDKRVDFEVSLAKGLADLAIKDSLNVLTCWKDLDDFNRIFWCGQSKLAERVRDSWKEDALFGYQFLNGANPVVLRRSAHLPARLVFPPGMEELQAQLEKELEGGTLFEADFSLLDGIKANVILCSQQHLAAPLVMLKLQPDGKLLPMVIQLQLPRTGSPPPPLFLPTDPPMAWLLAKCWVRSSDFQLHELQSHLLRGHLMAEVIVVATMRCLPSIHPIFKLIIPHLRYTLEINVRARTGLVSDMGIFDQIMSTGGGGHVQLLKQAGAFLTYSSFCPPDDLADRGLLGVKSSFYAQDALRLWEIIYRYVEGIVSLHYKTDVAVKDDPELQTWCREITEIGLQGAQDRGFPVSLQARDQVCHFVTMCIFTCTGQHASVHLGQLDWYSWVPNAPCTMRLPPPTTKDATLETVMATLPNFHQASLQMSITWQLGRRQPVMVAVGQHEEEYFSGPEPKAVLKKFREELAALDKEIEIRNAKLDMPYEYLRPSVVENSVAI
row,Structure (SMILES),outcome
1,COc1ccccc1C(=O)N1CCC(N2Cc3ccccc3C2=O)CC1,inactive
2,COc1ccc(CNc2ncnc3c2CN(C2CCNCC2)C(=O)CN3C)cc1OC,inactive
3,Cc1noc(C)c1S(=O)(=O)N1CCC(N2CCOC2=O)CC1,inactive
4,CC(C)S(=O)(=O)N1CCC(c2nnc3n2CCNC3)CC1,inactive
5,Cc1cccc(CN2CCCC23Cc2ccccc2CNC3=O)c1 (stereo not given),inactive
6,CNC(C)c1cccc(OC)c1 (stereo not given),inactive
7,COc1ccc(N2CC3CCC(C2)N3[S+](C)(=O)[O-])cc1,inactive
8,CCOCCNc1ncnc2c1CN(C1CCCNCC1)C(=O)CN2C (stereo not given),inactive
9,O=C1NCc2ccccc2CC12CCN(Cc1ccnc3ccccc13)C2 (stereo not given),inactive
10,CN1CC(=O)N(C2CCCNC2)Cc2c(NC3CCCCC3)ncnc21 (stereo not given),inactive
11,O=C1NCc2ccccc2CC12CCN(Cc1ccc(F)cc1)C2 (stereo not given),inactive
12,CCN1CCC(c2nc3ccc(C)cc3c(=O)[nH]2)CC1,inactive
13,CNC(C)c1ccc(Oc2ccccc2)cc1 (stereo not given),inactive
14,Cc1ccc(CN2CC3ON=C(C(=O)O)C3C2)cc1 (stereo not given),inactive
15,COc1ccc(OC2CN(Cc3ccc(F)cc3)C2)cc1,inactive
16,COc1ccccc1NC1CN(C(=O)OC(C)(C)C)C1,inactive
17,CN1CC(=O)N(C2CCNCC2)Cc2c1ncnc2N1CCC(N2CCOCC2)CC1,inactive
18,Cc1ccc(-c2ccccc2CN)cc1Cl,inactive
19,O=C(c1ccccn1)N1CCc2nc(C3CC3)nc(-c3ccc(Cl)cc3)c2C1,inactive
20,CCCCCNc1ncnc2c1CN(C1CCNCC1)C(=O)CN2C,inactive

row,Structure (SMILES),outcome
1,CN1CCC(C(=O)N2Cc3ccccc3CC3(CCCN(CC4CCNC4)C3)C2)CC1 (stereo not given),inactive
2,COc1cccc(N2C(=O)NC(=NC3CCCCC3)C23CCN(C(=O)c2ccccc2OC)C3)c1 (stereo not given),inactive
3,CC(C)c1nc2c(c(-c3ccc(Cl)cc3)n1)CCN(CC1CCCCC1)CC2,inactive
4,CC(C)OCCCNc1ncnc2c1CN(C1CCCNCC1)C(=O)CN2C (stereo not given),inactive
5,O=c1n(-c2cccc(Cl)c2)nc2n1CCN([S+](=O)([O-])c1cccs1)C2,inactive
6,CNC1CCCc2ccccc21 (stereo not given),inactive
7,COc1ccc(N2CC3CCC(C2)N3CC(C)C)cc1,inactive
8,Cc1cc(C)c(CN2CCC3(Cc4ccccc4CNC3=O)C2)c(C)c1 (stereo not given),inactive
9,O=C(c1ccccc1)N1CCn2c(nnc2C2CCNCC2)C1,inactive
10,CNC(=O)c1cnn2c1CN(C(=O)c1ccccc1)CC2,inactive
11,Cc1cc(C(=O)NCc2cccs2)c2c(C3CCNC3)noc2n1 (stereo not given),inactive
12,Cc1cc(C(=O)NCc2ccc(F)cc2)c2c(C3CCCNC3)noc2n1 (stereo not given),inactive
13,CN1CC(=O)N(C2CNC2)Cc2c(NC3CC3)ncnc21,inactive
14,COc1ccc(-c2cc(C(=O)NCC(C)C)c3c(C)nn(-c4ccccc4)c3n2)cc1,inactive
15,O=C(Nc1ccccc1)N1CCC(c2nnc3n2CCNC3)CC1,inactive
16,O=C1NCc2ccccc2CC12CCN(Cc1ccnc3ccccc13)CC2,inactive
17,CCN1CCCC2(Cc3ccccc3CN([S+](=O)([O-])c3ccccc3)C2)C1 (stereo not given),inactive
18,O=C1NCc2ccccc2CC12CCN(Cc1ccccc1Cl)C2 (stereo not given),inactive
19,CSc1ccc(-c2ccc(C=O)cc2)cc1,inactive
20,CCOc1cccc(CN2CCC3(Cc4ccccc4CNC3=O)C2)c1 (stereo not given),inactive
